Assay results: the supplement of paper PMC4466140

The binders below were run against AgAbp1 (assay: SPOT peptide array binding signal intensity (averaged, normalized) (arbitrary units (background-subtracted, floor 0; scale differs between SH3 domains)); higher = stronger binding of the SH3 domain to the peptide).
Procedure, shortened: (§1)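 Four yeast species supplied the SH3 domains, which were expressed as GST fusions in E. coli BL21(DE3) and purified on glutathione Sepharose. Incubation with cellulose membranes carrying synthetic 15-mer peptides, cysteines exchanged for serines, ran overnight at 4°C at 10 μg/ml in TBS-based blocking buffer. Binding signal is reported as normalized, background-subtracted spot intensity averaged over replicates, in arbitrary units not shared between domains.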

Binder | SPOT peptide array binding signal intensity
SGVRLPAPPPPPRRG | 606

What follows are binders tested against AgBbc1 in the same assay as above.
Procedure, shortened: as §1

Binder | SPOT peptide array binding signal intensity
SGVRLPAPPPPPRRG | 1230

The binders below were run against AgBem1-D1 in the same assay as above.
Procedure, shortened: as §1

Binder | SPOT peptide array binding signal intensity
SGVRLPAPPPPPRRG | 36

These binders were tested against AgBzz1-D1 in the same assay as above.
Procedure, shortened: as §1

Binder | SPOT peptide array binding signal intensity
SGVRLPAPPPPPRRG | 404

What follows are binders tested against AgBzz1-D2 in the same assay as above.
Procedure, shortened: as §1

Binder | SPOT peptide array binding signal intensity
SGVRLPAPPPPPRRG | 140

The binders below were run against AgCyk3 in the same assay as above.
Procedure, shortened: as §1

Binder | SPOT peptide array binding signal intensity
SGVRLPAPPPPPRRG | 2

Each binder was assayed against AgFus1 in the same assay as above.
Procedure, shortened: as §1

Binder | SPOT peptide array binding signal intensity
SGVRLPAPPPPPRRG | 21

The binders below were run against AgHof1 in the same assay as above.
Procedure, shortened: as §1

Binder | SPOT peptide array binding signal intensity
SGVRLPAPPPPPRRG | 472

These binders were tested against AgHse1 in the same assay as above.
Procedure, shortened: as §1

Binder | SPOT peptide array binding signal intensity
SGVRLPAPPPPPRRG | 24.5

These binders were tested against AgLsb1 in the same assay as above.
Procedure, shortened: as §1

Binder | SPOT peptide array binding signal intensity
SGVRLPAPPPPPRRG | 699

What follows are binders tested against AgLsb4 in the same assay as above.
Procedure, shortened: as §1

Binder | SPOT peptide array binding signal intensity
SGVRLPAPPPPPRRG | 1040

The binders below were run against AgMyo5 in the same assay as above.
Procedure, shortened: as §1

Binder | SPOT peptide array binding signal intensity
SGVRLPAPPPPPRRG | 579

Each binder was assayed against AgNbp2 in the same assay as above.
Procedure, shortened: as §1

Binder | SPOT peptide array binding signal intensity
SGVRLPAPPPPPRRG | 1250

What follows are binders tested against AgRvs167 in the same assay as above.
Procedure, shortened: as §1

Binder | SPOT peptide array binding signal intensity
SGVRLPAPPPPPRRG | 1310

What follows are binders tested against AgSho1 in the same assay as above.
Procedure, shortened: as §1

Binder | SPOT peptide array binding signal intensity
SGVRLPAPPPPPRRG | 36

These binders were tested against AgSla1-D1-D2 in the same assay as above.
Procedure, shortened: as §1

Binder | SPOT peptide array binding signal intensity
SGVRLPAPPPPPRRG | 38

The binders below were run against AgSla1-D3 in the same assay as above.
Procedure, shortened: as §1

Binder | SPOT peptide array binding signal intensity
SGVRLPAPPPPPRRG | 61

The binders below were run against CaAbp1-D1 in the same assay as above.
Procedure, shortened: as §1

Binder | SPOT peptide array binding signal intensity
SGVRLPAPPPPPRRG | 1510

Each binder was assayed against CaAbp1-D2 in the same assay as above.
Procedure, shortened: as §1

Binder | SPOT peptide array binding signal intensity
SGVRLPAPPPPPRRG | 1030

The binders below were run against CaBbc1 in the same assay as above.
Procedure, shortened: as §1

Binder | SPOT peptide array binding signal intensity
SGVRLPAPPPPPRRG | 1050

These binders were tested against CaBem1-D1 in the same assay as above.
Procedure, shortened: as §1

Binder | SPOT peptide array binding signal intensity
SGVRLPAPPPPPRRG | 544

What follows are binders tested against CaBzz1-D1 in the same assay as above.
Procedure, shortened: as §1

Binder | SPOT peptide array binding signal intensity
SGVRLPAPPPPPRRG | 3080

These binders were tested against CaBzz1-D2 in the same assay as above.
Procedure, shortened: as §1

Binder | SPOT peptide array binding signal intensity
SGVRLPAPPPPPRRG | 1360

What follows are binders tested against CaCyk3 in the same assay as above.
Procedure, shortened: as §1

Binder | SPOT peptide array binding signal intensity
SGVRLPAPPPPPRRG | 44

Each binder was assayed against CaFus1 in the same assay as above.
Procedure, shortened: as §1

Binder | SPOT peptide array binding signal intensity
SGVRLPAPPPPPRRG | 74

What follows are binders tested against CaHof1 in the same assay as above.
Procedure, shortened: as §1

Binder | SPOT peptide array binding signal intensity
SGVRLPAPPPPPRRG | 114

What follows are binders tested against CaHse1 in the same assay as above.
Procedure, shortened: as §1

Binder | SPOT peptide array binding signal intensity
SGVRLPAPPPPPRRG | 20

Each binder was assayed against CaLsb1 in the same assay as above.
Procedure, shortened: as §1

Binder | SPOT peptide array binding signal intensity
SGVRLPAPPPPPRRG | 0.5

The binders below were run against CaLsb4 in the same assay as above.
Procedure, shortened: as §1

Binder | SPOT peptide array binding signal intensity
SGVRLPAPPPPPRRG | 1890

Each binder was assayed against CaMyo5 in the same assay as above.
Procedure, shortened: as §1

Binder | SPOT peptide array binding signal intensity
SGVRLPAPPPPPRRG | 42

What follows are binders tested against CaNbp2 in the same assay as above.
Procedure, shortened: as §1

Binder | SPOT peptide array binding signal intensity
SGVRLPAPPPPPRRG | 216

What follows are binders tested against CaRvs167 in the same assay as above.
Procedure, shortened: as §1

Binder | SPOT peptide array binding signal intensity
SGVRLPAPPPPPRRG | 1350

Each binder was assayed against CaRvs167-3 in the same assay as above.
Procedure, shortened: as §1

Binder | SPOT peptide array binding signal intensity
SGVRLPAPPPPPRRG | 10.2

What follows are binders tested against CaSho1 in the same assay as above.
Procedure, shortened: as §1

Binder | SPOT peptide array binding signal intensity
SGVRLPAPPPPPRRG | 34

These binders were tested against CaSla1-D1-D2 in the same assay as above.
Procedure, shortened: as §1

Binder | SPOT peptide array binding signal intensity
SGVRLPAPPPPPRRG | 3580

These binders were tested against CaSla1-D3 in the same assay as above.
Procedure, shortened: as §1

Binder | SPOT peptide array binding signal intensity
SGVRLPAPPPPPRRG | 77.2

What follows are binders tested against ScAbp1 in the same assay as above.
Procedure, shortened: as §1

Binder | SPOT peptide array binding signal intensity
SGVRLPAPPPPPRRG | 452

The binders below were run against ScBbc1 in the same assay as above.
Procedure, shortened: as §1

Binder | SPOT peptide array binding signal intensity
SGVRLPAPPPPPRRG | 267

These binders were tested against ScBem1-D1 in the same assay as above.
Procedure, shortened: as §1

Binder | SPOT peptide array binding signal intensity
SGVRLPAPPPPPRRG | ≤ 0

Each binder was assayed against ScBzz1-D1 in the same assay as above.
Procedure, shortened: as §1

Binder | SPOT peptide array binding signal intensity
SGVRLPAPPPPPRRG | 257

What follows are binders tested against ScBzz1-D2 in the same assay as above.
Procedure, shortened: as §1

Binder | SPOT peptide array binding signal intensity
SGVRLPAPPPPPRRG | 36

The binders below were run against ScCyk3 in the same assay as above.
Procedure, shortened: as §1

Binder | SPOT peptide array binding signal intensity
SGVRLPAPPPPPRRG | 6.5

The binders below were run against ScFus1 in the same assay as above.
Procedure, shortened: as §1

Binder | SPOT peptide array binding signal intensity
SGVRLPAPPPPPRRG | 3.5

The binders below were run against ScHof1 in the same assay as above.
Procedure, shortened: as §1

Binder | SPOT peptide array binding signal intensity
SGVRLPAPPPPPRRG | 482

The binders below were run against ScHse1 in the same assay as above.
Procedure, shortened: as §1

Binder | SPOT peptide array binding signal intensity
SGVRLPAPPPPPRRG | 169

What follows are binders tested against ScLsb1 in the same assay as above.
Procedure, shortened: as §1

Binder | SPOT peptide array binding signal intensity
SGVRLPAPPPPPRRG | 438

Each binder was assayed against ScLsb2 in the same assay as above.
Procedure, shortened: as §1

Binder | SPOT peptide array binding signal intensity
SGVRLPAPPPPPRRG | 438

Each binder was assayed against ScLsb3 in the same assay as above.
Procedure, shortened: as §1

Binder | SPOT peptide array binding signal intensity
SGVRLPAPPPPPRRG | 2990

What follows are binders tested against ScLsb4 in the same assay as above.
Procedure, shortened: as §1

Binder | SPOT peptide array binding signal intensity
SGVRLPAPPPPPRRG | 2100

These binders were tested against ScMyo3 in the same assay as above.
Procedure, shortened: as §1

Binder | SPOT peptide array binding signal intensity
SGVRLPAPPPPPRRG | 1670

Each binder was assayed against ScMyo5 in the same assay as above.
Procedure, shortened: as §1

Binder | SPOT peptide array binding signal intensity
SGVRLPAPPPPPRRG | 864

The binders below were run against ScNbp2 in the same assay as above.
Procedure, shortened: as §1

Binder | SPOT peptide array binding signal intensity
SGVRLPAPPPPPRRG | 622

Each binder was assayed against ScPex13 in the same assay as above.
Procedure, shortened: as §1

Binder | SPOT peptide array binding signal intensity
SGVRLPAPPPPPRRG | 1050

These binders were tested against ScRvs167 in the same assay as above.
Procedure, shortened: as §1

Binder | SPOT peptide array binding signal intensity
SGVRLPAPPPPPRRG | 3210

What follows are binders tested against ScSho1 in the same assay as above.
Procedure, shortened: as §1

Binder | SPOT peptide array binding signal intensity
SGVRLPAPPPPPRRG | 1100

These binders were tested against ScSla1-D1-D2 in the same assay as above.
Procedure, shortened: as §1

Binder | SPOT peptide array binding signal intensity
SGVRLPAPPPPPRRG | 2820

These binders were tested against ScSla1-D3 in the same assay as above.
Procedure, shortened: as §1

Binder | SPOT peptide array binding signal intensity
SGVRLPAPPPPPRRG | 9

These binders were tested against SpAbp1-D1 in the same assay as above.
Procedure, shortened: as §1

Binder | SPOT peptide array binding signal intensity
SGVRLPAPPPPPRRG | 2280

Each binder was assayed against SpBbc1 in the same assay as above.
Procedure, shortened: as §1

Binder | SPOT peptide array binding signal intensity
SGVRLPAPPPPPRRG | 19.2

Each binder was assayed against SpBzz1-D1 in the same assay as above.
Procedure, shortened: as §1

Binder | SPOT peptide array binding signal intensity
SGVRLPAPPPPPRRG | 3360

Each binder was assayed against SpBzz1-D2 in the same assay as above.
Procedure, shortened: as §1

Binder | SPOT peptide array binding signal intensity
SGVRLPAPPPPPRRG | 1490

These binders were tested against SpCyk3 in the same assay as above.
Procedure, shortened: as §1

Binder | SPOT peptide array binding signal intensity
SGVRLPAPPPPPRRG | 17

Each binder was assayed against SpHof1 in the same assay as above.
Procedure, shortened: as §1

Binder | SPOT peptide array binding signal intensity
SGVRLPAPPPPPRRG | 248

These binders were tested against SpHof1-2 in the same assay as above.
Procedure, shortened: as §1

Binder | SPOT peptide array binding signal intensity
SGVRLPAPPPPPRRG | 231

Each binder was assayed against SpHof1-3 in the same assay as above.
Procedure, shortened: as §1

Binder | SPOT peptide array binding signal intensity
SGVRLPAPPPPPRRG | 1500

These binders were tested against SpHse1 in the same assay as above.
Procedure, shortened: as §1

Binder | SPOT peptide array binding signal intensity
SGVRLPAPPPPPRRG | 67.5

Each binder was assayed against SpLsb1 in the same assay as above.
Procedure, shortened: as §1

Binder | SPOT peptide array binding signal intensity
SGVRLPAPPPPPRRG | 870

The binders below were run against SpLsb4 in the same assay as above.
Procedure, shortened: as §1

Binder | SPOT peptide array binding signal intensity
SGVRLPAPPPPPRRG | 6010

The binders below were run against SpMyo1 in the same assay as above.
Procedure, shortened: as §1

Binder | SPOT peptide array binding signal intensity
SGVRLPAPPPPPRRG | 502

The binders below were run against SpNbp2 in the same assay as above.
Procedure, shortened: as §1

Binder | SPOT peptide array binding signal intensity
SGVRLPAPPPPPRRG | 26

Each binder was assayed against SpPex13 in the same assay as above.
Procedure, shortened: as §1

Binder | SPOT peptide array binding signal intensity
SGVRLPAPPPPPRRG | 35

These binders were tested against SpRvs167 in the same assay as above.
Procedure, shortened: as §1

Binder | SPOT peptide array binding signal intensity
SGVRLPAPPPPPRRG | 2550

What follows are binders tested against SpSla1-D1-D2 in the same assay as above.
Procedure, shortened: as §1

Binder | SPOT peptide array binding signal intensity
SGVRLPAPPPPPRRG | 993

The binders below were run against SpSla1-D3 in the same assay as above.
Procedure, shortened: as §1

Binder | SPOT peptide array binding signal intensity
SGVRLPAPPPPPRRG | 0.5
